Bioassay records (PubChem)
nsP2pro primary = Primary qHTS for inhibitors of NSP2Pro chikungunya virus (CHIKV). Potency, µM (titrated, usually from 24.9 µM), without a hit: at the top dose activity change, negative = inhibition, usual class: inhibitors. hit rate 1.1% among 31,000. Polyprotein P1234 (Chikungunya virus (strain S27-African prototype)), Q8JUX6. FRET peptide cleavage, nsP2pro, fluorescence 1 h; note: nearly all actives have a fitted effect of over 60% in size
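Purified recombinant nsP2pro (150 nM final) in 10 mM Tris-HCl pH 8.0 with 0.01% Tween 20 was preincubated 15 min at room temperature with compound (7 concentrations, up to 25 uM). FRET peptide 2 substrate (2.5 uM final) was then added; fluorescence was read after 1 h.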
CHIKV nsP2 cell = Secondary cell base assay for inhibitors of NSP2Pro Chikungunya virus (CHIKV); Potency, µM (series often up to 51.1 µM), inactives show at the highest dose activity change, negative = inhibition, actives largely listed as inhibitors; hit rate 10% among 450; cell-based CHIKV nsP2 protease reporter assay; shares compounds with nsP2pro primary; note: nearly all actives have a fitted effect of over 70% in size
CHIKV NSP2 FL = Selectivity profile for inhibitors of NSP2Pro chikungunya virus (CHIKV): Full length NSP2 enzyme counterscreen (CHIKV-NSP2); shares compounds with nsP2pro primary; Full-length CHIKV NSP2 protease enzymatic counterscreen; Potency, µM (titrated, usually from 50.7 µM), inactives show at the top dose activity change, negative = inhibition, most hits filed as inhibitors; hit rate 39% among 410; note: nearly all actives have a fitted effect of over 65% in size
Furin counterscr = Selectivity profile for inhibitors of NSP2Pro chikungunya virus (CHIKV): Human furin counterscreen. shares compounds with nsP2pro primary. Recombinant human furin enzymatic counterscreen, fluorogenic substrate. Potency, µM (highest dose often 50.6 µM), for inactives: at the highest dose activity change, negative = inhibition, usual class: inhibitors. hit rate 6% among 410. AID 1964102, 2024
NS23 peptide cs = Selectivity profile for inhibitors of NSP2Pro chikungunya virus (CHIKV): Endogenous NS2/3 peptide Counterscreen; shares compounds with nsP2pro primary; Purified CHIKV nsP2 protease, endogenous NS2/3 peptide cleavage; Potency, µM (highest dose often 51 µM), for the others: at the top dose activity change, negative = inhibition, usual class: inhibitors; hit rate 34% among 410; note: nearly all actives have a fitted effect of over 55% in size
Papain counter = Selectivity profile for inhibitors of NSP2Pro chikungunya virus (CHIKV): Papain Counterscreen; purified papain protease activity, enzymatic inhibition; Potency, µM (doses to about 51 µM), without a hit: at the highest dose activity change, negative = inhibition, most hits filed as inhibitors; shares compounds with nsP2pro primary; AID 1964104, 2024; hit rate 5% among 410
nsP2pro conf qHTS = Confirmatory qHTS for inhibitors of NSP2Pro chikungunya virus (CHIKV) | CHIKV nsP2 protease enzymatic activity, qHTS | Potency, µM (top dose mostly 25.5 µM), for the others: at the highest dose activity change, negative = inhibition, hits mostly inhibitors | hit rate 43% among 410 | shares compounds with nsP2pro primary | AID 1964105, 2024; note: nearly all actives have a fitted effect of over 75% in size
HCV NS3 counter = Selectivity profile for inhibitors of NSP2Pro chikungunya virus (CHIKV): NS34A-HCV Counterscreen; Potency, µM (highest dose often 50.9 µM), actives largely listed as inhibitors; HCV NS3/4A protease biochemical counterscreen; shares compounds with nsP2pro primary; hit rate 20% among 410; AID 1964106, 2024; note: nearly all actives have a fitted effect of over 55% in size
The depositor's hits bear a star; i = inactive; ? = inconclusive; nt = no result given; ! = a repeat was not active; [ ] = another dose, or the depositor's remark. The full list was thinned out, with hits kept by preference. Calls come from the whole dose curve. % is set by controls: 0 for no effect and ±100 for the full control effect; potency is the fitted concentration of half-maximal effect.

SMILES	nsP2pro primary	CHIKV nsP2 cell	CHIKV NSP2 FL	Furin counterscr	NS23 peptide cs	Papain counter	nsP2pro conf qHTS	HCV NS3 counter
CN1C(C(=O)Nc2ccc(F)cc2F)=CC(c2ccco2)=NS1(=O)=O	-26%	nt	nt	nt	nt	nt	nt	nt
Cn1c(=O)c2c(nc(OC3CCN(C(=O)C4CC4)CC3)n2CCC(C)(C)C)n(C)c1=O	-3%	nt	nt	nt	nt	nt	nt	nt
Cc1nn(-c2ccccn2)c(C)c1[C@@H]1C=C[C@@H](NC(=O)CCC(=O)O)C1	3%[39.2 µM]	nt	nt	nt	nt	nt	nt	nt
CON(C)C(=O)N1N=C(c2cc(F)ccc2F)S[C@@]1(CCCN)c1ccccc1	-8%	nt	nt	nt	nt	nt	nt	nt
O=C(N[C@H](c1ccccn1)C1CC(O)C1)c1ccc(Cn2cccn2)o1 (stereo partly drawn)	-11%	nt	nt	nt	nt	nt	nt	nt
COc1cccc(-c2ccc3ncnc(NCc4cccnc4)c3c2)c1	i	nt	nt	nt	nt	nt	nt	nt
O=c1c2ccccc2[se]n1-c1ccccc1	4.4µM*	?	?	2.1µM*	9.2µM*	-11%	2.2µM*	3.7µM*
O=C(O[C@@H]1Cc2c(O)cc(O)cc2O[C@@H]1c1ccc(O)c(O)c1)c1cc(O)c(O)c(O)c1	?	-24%	23µM*	-6%	15µM*	-26%	?	?
Cc1cc(Nc2ncnc3ccc(-c4ccc(CNCCS(C)(=O)=O)o4)cc23)ccc1Oc1ccn2ncnc2c1	1.2µM*	-13%	4.1µM*	-13%	?	?	4.5µM*	?
O=C(O)c1ccc2c(c1)C(=O)N([C@H](Cc1ccc([N+](=O)[O-])cc1)C(=O)O)C2=O	-7%	nt	nt	nt	nt	nt	nt	nt
COc1ccc(C(=O)NCC(c2ccco2)S(=O)(=O)c2cccs2)cc1OC (stereo not drawn)	-17%	nt	nt	nt	nt	nt	nt	nt
Cc1ccc(C)c(NC(=O)Cn2c(=O)ccc3cc(S(=O)(=O)N4CCCC4)ccc32)c1	-20%	nt	nt	nt	nt	nt	nt	nt
CCN(CC)CCNC(C(=O)OCCC(C)C)c1ccccc1 (stereo not drawn)	-3%	nt	nt	nt	nt	nt	nt	nt
CCCC(=O)OC[C@@H](OC(=O)CCC)[C@@H](OC(=O)CCC)[C@H](Cn1c2nc(=O)[nH]c(=O)c-2nc2cc(C)c(C)cc21)OC(=O)CCC	0.7µM*	25%	17%	-12%	2%	?	-4%	i
CC1CCCCN1CCCNC(=O)c1cc2c(s1)CN(C1CCCC1)C2 (stereo not drawn)	5%	nt	nt	nt	nt	nt	nt	nt
CN(C)C(=O)c1ccc(-c2cc[nH]c(=O)c2N)cc1	-20%	nt	nt	nt	nt	nt	nt	nt
CCOc1cc(CNc2ccc(O)cc2)ccc1OCc1ccc(Cl)cc1	10µM*	13µM*	18µM*	-22%	?	-24%	-2%	?
c1ccc(-n2cc(-c3nnc4n3CCCCC4)cn2)cc1	-24%	nt	nt	nt	nt	nt	nt	nt
O=C(Cc1cccn1-c1ccc(F)cc1)N1CCCCC1	-20%	nt	nt	nt	nt	nt	nt	nt
CCCN1CCC(N2C[C@H]3OC(=O)N(CCc4cccc(Cl)c4)[C@H]3C2)CC1	i	nt	nt	nt	nt	nt	nt	nt
C=C(C)CNc1ccc(C(C)C(=O)O)cc1 (stereo not drawn)	8.8µM*	1%	-5%	-5%	-14%	-5%	-16%	i
CCCCCCNC(=O)Nc1nnc(-c2ccncc2)s1	2%	nt	nt	nt	nt	nt	nt	nt
COc1cc(/C=C/c2cc(O)cc(O[C@@H]3O[C@H](CO)[C@@H](O)[C@H](O)[C@H]3O)c2)ccc1O	-6%[10 µM]	nt	nt	nt	nt	nt	nt	nt
Cc1ccc(-c2nc3ccccn3c2Nc2ccc3c(c2)OCO3)o1	-7%	nt	nt	nt	nt	nt	nt	nt
CCCNC(=O)CN1CCN(c2ccc(NC(=O)c3ccc(OC)cc3)cc2C(=O)O)CC1	4.5µM*	?	4.1µM*	?	13µM*	2%	7.1µM*	2.9µM*
SMILES	nsP2pro primary	CHIKV nsP2 cell	CHIKV NSP2 FL	Furin counterscr	NS23 peptide cs	Papain counter	nsP2pro conf qHTS	HCV NS3 counter
OC(CN1CCN(c2cccc(Cl)c2)CC1)C(c1ccccc1)c1ccccc1 (stereo not drawn)	29%	nt	nt	nt	nt	nt	nt	nt
Cc1ccc(-c2nn3c(-c4ccccc4C)nnc3c3ccccc23)cc1	-16%	nt	nt	nt	nt	nt	nt	nt
CNS(=O)(=O)Cc1ccc2[nH]cc(CCN(C)C)c2c1	-19%	nt	nt	nt	nt	nt	nt	nt
Cc1nn(-c2ccc(F)cc2)c(-n2cccc2)c1C(=O)N1CCCCC1C (stereo not drawn)	-29%	nt	nt	nt	nt	nt	nt	nt
Cc1nnc(N2CCC(C(=O)NC3CCC(C)CC3)CC2)c2nn(-c3ccc(Cl)cc3)c(C)c12 (stereo not drawn)	-1%	nt	nt	nt	nt	nt	nt	nt
Cc1ccc(S(=O)(=O)c2nc(-c3ccccc3F)oc2NCc2ccccc2)cc1	-2%	nt	nt	nt	nt	nt	nt	nt
CCC1(CC)CCN(C(=O)CC(c2ccc3c(c2)OCO3)c2c(O)cc(OC)cc2OC)C1 (stereo not drawn)	-8%	nt	nt	nt	nt	nt	nt	nt
COc1ccc(S(=O)(=O)c2cc3cc(OC)ccc3oc2=O)cc1	-20%	nt	nt	nt	nt	nt	nt	nt
CS(=O)(=O)c1ncc(Cl)c(C(=O)N2CCN(c3cccc(Cl)c3)CC2)n1	1.6µM*	1.5µM*	5.8µM*	4%	8.2µM*	-3%	4.5µM*	i
c1csc(CNc2ncnc3ccc(-c4ccc5c(c4)OCCO5)cc23)c1	i	nt	nt	nt	nt	nt	nt	nt
O=C(NCc1ccccc1)N1CCc2c(sc3c2CCCC3)C1c1ccccc1 (stereo not drawn)	-20%	nt	nt	nt	nt	nt	nt	nt
COc1ccc(CNC(=O)c2nc(S(=O)(=O)Cc3ccccc3)ncc2Cl)cc1	6.3µM*!	3.7µM*!	16µM*	-1%	8.2µM*	-2%	5.7µM*	?
O=C(NCc1c[nH]c2ncccc12)c1cccnc1	3%[39.2 µM]	nt	nt	nt	nt	nt	nt	nt
COCCn1c(C)cnc1CCNC(=O)NCC(C)C	i	nt	nt	nt	nt	nt	nt	nt
O=C(NCC1CC1)C1CN(Cc2ccccc2)C(=O)N1 (stereo not drawn)	5%[39.2 µM]	nt	nt	nt	nt	nt	nt	nt
CCCCCCSc1nnc2c(n1)OC(C)Nc1ccc(Br)cc1-2 (stereo not drawn)	-12%	nt	nt	nt	nt	nt	nt	nt
CCOC(=O)c1ccc(N(C)c2csc(-c3ccccc3)n2)cc1	-2%	nt	nt	nt	nt	nt	nt	nt
